Source: the supplement of paper PMC8183993
Values joined by “and” are separate entries in the source; they are usually repeats but may differ in a detail not shown here. Equal entries are not always repeated. Structures can show the parent of a compound that is named as a salt. ± gives the standard deviation of the averaged measurements. The full ranking holds about 3,100 compounds; the median of “mean cytoplasmic OPP incorporation (global translation) relative to DMSO” is about 100, and the lowest 2% start at about 56. What follows is part of a selection rich in the lowest values, with near analogues and random picks from the rest.

These compounds were tested on U2OS (assay: mean cytoplasmic OPP incorporation (global translation) relative to DMSO (% of DMSO); higher = more protein synthesis). Details: 10 µM; 24 h.
Procedure: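 Primary image-based screen in U2OS cells: compounds at 10 uM for 24 h, then a 1 h o-propargyl-puromycin (OPP) pulse, click labelling, and high-throughput microscopy. Mean cytoplasmic OPP intensity and nuclei count were normalised to DMSO wells within each plate (DMSO = 100) and averaged over triplicate plates.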
For `CC(C)C(=O)SCCCCCCC(=O)Nc1nc(-c2ccccc2)cs1`, the “mean cytoplasmic OPP incorporation” value was 117. In the case of `CCCCCCN(CCCCCC)C(=O)Cc1c(-c2ccc(Cl)cc2)[nH]c2ccc(Cl)cc12`, the “mean cytoplasmic OPP incorporation” value is reported as 104. In the case of `Cc1ccc(CC2(O)CCN(CCOc3ccc(O)cc3)CC2)cc1`, the “mean cytoplasmic OPP incorporation” value is reported as 108. For `COc1cc(C#N)ccc1S(=O)(=O)Nc1ccc2c(c1)cc(C)c(=O)n2C`, the “mean cytoplasmic OPP incorporation” value was 109. For `COc1ccc(CCN(C)CCCOc2ccc(S(=O)(=O)c3c(C(C)C)c4ccccc4n3C)cc2)cc1OC`, the “mean cytoplasmic OPP incorporation” value was 110. In the case of `Clc1cc2c(NC3CCCC3)nnc(-c3ccncc3)c2cc1Cl`, the “mean cytoplasmic OPP incorporation” value is reported as 114. `CSc1cccc(Nc2ncc3cc(-c4c(Cl)cccc4Cl)c(=O)n(C)c3n2)c1` was tested, and the “mean cytoplasmic OPP incorporation” value was 116. In the case of `CCN(CC)CCOc1ccc(Nc2ncc3cc(-c4c(Cl)cccc4Cl)c(=O)n(C)c3n2)cc1`, the “mean cytoplasmic OPP incorporation” value is reported as 53.6. `Cc1cnc(Nc2ccc(OCCN3CCCC3)cc2)nc1Nc1cccc(S(=O)(=O)NC(C)(C)C)c1` was tested, and the “mean cytoplasmic OPP incorporation” value was 82.6 and 66.4. In the case of `Cc1ccc(S(=O)(=O)C=CC#N)cc1`, the “mean cytoplasmic OPP incorporation” value is reported as 65.3. With `O=C1Nc2ccc(-c3cccnc3)cc2/C1=C/c1ccc[nH]1` [JAK3 Inhibitor VI] the “mean cytoplasmic OPP incorporation” value was 90. `N=C(N)c1ccc(N2CCN(C3CCN(CC(=O)O)CC3)CC2)cc1` was tested, and the “mean cytoplasmic OPP incorporation” value was 99.3. `NC[C@H]1CC[C@H](C(=O)O)CC1` [Tranexamic acid] was tested, and the “mean cytoplasmic OPP incorporation” value was 47. With `NCC1CCC(C(=O)N[C@@H](Cc2ccccc2)C(=O)Nc2ccc(CC(=O)O)cc2)CC1` (some centres not stated) the “mean cytoplasmic OPP incorporation” value was 97.5. For `CC1(C)CCC(C)(C)c2cc(C(=O)Nc3ccc(C(=O)O)cc3)ccc21`, the “mean cytoplasmic OPP incorporation” value was 105 and 99.6. In the case of `CN(CCc1ccc(Cl)c(Cl)c1)CC(O)COc1ccc(NS(C)(=O)=O)cc1` (configuration not stated), the “mean cytoplasmic OPP incorporation” value is reported as 102 and 107. With `N#Cc1ccc(NC(=O)Nc2ccccc2Br)c2n[nH]nc12` the “mean cytoplasmic OPP incorporation” value was 104. With `Cc1nc(Nc2n[nH]c3c2CN(C(=O)N[C@H](CN(C)C)c2ccccc2)C3(C)C)c2sccc2n1` the “mean cytoplasmic OPP incorporation” value was 45.5. With `CC(C)CC(=O)Nc1n[nH]c2c1CN(C(=O)C1CCN(C)CC1)C2(C)C` the “mean cytoplasmic OPP incorporation” value was 65.9. `CSc1nc(NC2CCCC2)c([N+](=O)[O-])c(NC2CCCC2)n1` was tested, and the “mean cytoplasmic OPP incorporation” value was 101. `COC(C)(C)CCCC(C)C/C=C/C(C)=C/C(=O)O` (configuration not stated) [Methoprene acid] was tested, and the “mean cytoplasmic OPP incorporation” value was 99.2. In the case of `CC(=O)OCOC(c1cc([N+](=O)[O-])ccc1Oc1ccc(Br)cc1)P(=O)(OCOC(C)=O)OCOC(C)=O` (configuration not stated), the “mean cytoplasmic OPP incorporation” value is reported as 101. For `CC(C)N1Cc2cc(S(C)(=O)=O)ccc2N(CCN2CC=C(c3c[nH]c4cc(F)ccc34)CC2)S1(=O)=O`, the “mean cytoplasmic OPP incorporation” value was 106. `CC(C)[C@H]1c2ccc(F)cc2CC[C@@]1(CCN(C)CCCc1nc2ccccc2[nH]1)OC(=O)C1CC1` [NNC 55-0396 dihydrochloride] was tested, and the “mean cytoplasmic OPP incorporation” value was 55.5. `COCC(=O)O[C@]1(CCN(C)CCCc2nc3ccccc3[nH]2)CCc2cc(F)ccc2[C@@H]1C(C)C` [Mibefradil dihydrochloride] was tested, and the “mean cytoplasmic OPP incorporation” value was 116. In the case of `N#Cc1ccc(NCCNCC(=O)N2CCC[C@H]2C#N)nc1` [NVP DPP 728 dihydrochloride], the “mean cytoplasmic OPP incorporation” value is reported as 90.3. In the case of `COc1ccc(CCN(C)CCCN2CCc3cc(OC)c(OC)cc3CC2=O)cc1OC` [Zatebradine hydrochloride], the “mean cytoplasmic OPP incorporation” value is reported as 107. With `COc1cc(N)c(Cl)cc1C(=O)OCCCN1CCCCC1` the “mean cytoplasmic OPP incorporation” value was 104. `O=C(O)c1ccc(N2C(=O)C(=Cc3ccccc3)SC2=S)cc1` was tested, and the “mean cytoplasmic OPP incorporation” value was 102. In the case of `Cc1cc(-c2ccccc2)nnc1NCCN1CCOCC1` [Minaprine dihydrochloride], the “mean cytoplasmic OPP incorporation” value is reported as 99.4. In the case of `O=C(NCCN1CCOCC1)c1ccc(Cl)cc1` [Moclobemide], the “mean cytoplasmic OPP incorporation” value is reported as 91.9. For `O=C1C(Cl)=C(NCCN2CCOCC2)C(=O)c2ncccc21`, the “mean cytoplasmic OPP incorporation” value was 31. For `Cl/C(=C\n1cncn1)c1ccc(Cl)cc1Cl` [Loreclezole hydrochloride], the “mean cytoplasmic OPP incorporation” value was 98.7. `Cc1oc(S(=O)(=O)N2CCCCC2)cc1NC(=O)Nc1ccccc1` was tested, and the “mean cytoplasmic OPP incorporation” value was 102. In the case of `O=C(NCCCCN1CCN(c2cccc(Cl)c2Cl)CC1)c1ccc2c(c1)Cc1ccccc1-2`, the “mean cytoplasmic OPP incorporation” value is reported as 107. For `COc1ccccc1N1CCN(CCCCNC(=O)c2ccc3ccccc3c2)CC1`, the “mean cytoplasmic OPP incorporation” value was 112. `Cc1cn(CCN2CCN(c3ccccc3-c3cc(C#N)cc(C(=O)NCCCN4CCCC4)c3)CC2)c2ccccc12` was tested, and the “mean cytoplasmic OPP incorporation” value was 30.6. In the case of `CC(C)=CCC/C(C)=C/CC/C(C)=C/CSCC(=O)O` [Farnesylthioacetic acid], the “mean cytoplasmic OPP incorporation” value is reported as 96.1. In the case of `CSCC[C@H](NC=O)C(=O)N[C@@H](CC(=O)O)C(=O)NCC(=O)N[C@@H](CS)C(=O)N[C@@H](CCC(=O)O)C(=O)N[C@@H](CC(C)C)C(=O)O`, the “mean cytoplasmic OPP incorporation” value is reported as 103. With `CC(=O)N1CCN(C)CC1` [1-Acetyl-4-methylpiperazine hydrochloride] the “mean cytoplasmic OPP incorporation” value was 99.1. For `Cc1ccc([N+](=O)[O-])cc1S(=O)(=O)N(C)C`, the “mean cytoplasmic OPP incorporation” value was 94.1. For `Cc1ccc([N+](=O)[O-])cc1S(=O)(=O)N(C)/N=C/c1cnc2ccc(Br)cn12`, the “mean cytoplasmic OPP incorporation” value was 44.3. `Cn1cccc1/C=C1\C(=O)NC(=O)c2ccccc21` was tested, and the “mean cytoplasmic OPP incorporation” value was 89.4. `Cc1cc(Nc2ncc(Cl)c(Nc3ccccc3S(=O)(=O)C(C)C)n2)c(OC(C)C)cc1C1CCNCC1` [Ceritinib (LDK378)] was tested, and the “mean cytoplasmic OPP incorporation” value was 25.4. `CC(C)Oc1cc(Nc2nc(N[C@@H](C)c3ccc(F)cn3)ncc2Cl)n[nH]1` was tested, and the “mean cytoplasmic OPP incorporation” value was 110. With `O=C1c2ccccc2-c2nc3nonc3nc21` the “mean cytoplasmic OPP incorporation” value was 81.3. For `O=C1C(SCCO)=C(SCCO)C(=O)c2ccccc21`, the “mean cytoplasmic OPP incorporation” value was 71.3 and 55.3. With `O=C1c2ccccc2C(=O)c2c1ccc(O)c2O` [Alizarin] the “mean cytoplasmic OPP incorporation” value was 106. In the case of `O=[N+]([O-])c1ccc(Oc2ccc(Br)cc2)c(C(O)P(=O)(O)O)c1` (configuration not stated), the “mean cytoplasmic OPP incorporation” value is reported as 95.9. With `COC(=O)C(Cc1ccc(OCCn2c(=O)sc3cc(C(=O)c4ccccc4)ccc32)cc1)C(=O)OC` the “mean cytoplasmic OPP incorporation” value was 105. With `CC(=O)OC[C@H]1O[C@@H]([S-])[C@H](OC(C)=O)[C@@H](OC(C)=O)[C@@H]1OC(C)=O.CCP(CC)CC.[Au+]` [Auranofin] the “mean cytoplasmic OPP incorporation” value was 10.4. `CCCCc1nc2ccn(Cc3cccs3)c(=O)c2n1Cc1ccc(-c2ccccc2-c2nn[nH]n2)cc1` was tested, and the “mean cytoplasmic OPP incorporation” value was 104. For `COc1cc(-c2cn(C)c(=O)c3cnccc23)c(OC)cc1CN(C)C`, the “mean cytoplasmic OPP incorporation” value was 95.8. `c1ccc(-c2n[nH]c3c2oc2ccccc23)cc1` was tested, and the “mean cytoplasmic OPP incorporation” value was 87.3. With `Cc1[nH]c(=O)c(C#N)cc1-c1ccncc1` [Milrinone] the “mean cytoplasmic OPP incorporation” value was 94.4. With `O=C1NCCc2[nH]c(-c3ccncc3)cc21` the “mean cytoplasmic OPP incorporation” value was 49.9 ± 13. `O=C1NC(=O)/C(=C/c2ccc3nccc(-c4ccncc4)c3c2)S1` was tested, and the “mean cytoplasmic OPP incorporation” value was 90.1.
